According to PubChem BioAssay (EPA / NIEHS):
Several values for one entry are separate records, joined by “and”; a condition that tells them apart may be missing. Equal entries are not always repeated. Inconclusive results are not listed. Where a structure was tested more than once in an assay, its records may differ in their call. Activity calls are given as the source filed them. How the source made its calls: active means hit-call score of the fitted dose curve at least 0.9, where 1 is the maximum; inconclusive means response in the unintended direction; inactive means score below 0.9.

Columns and labels:
[1] = NVS_IC_rCaBTZCHL: NovaScreen (NVS) Ion Channel Assay for Calcium Channel, Type L, Benzothiazepine Site (CaBTZCHL) (AID 2283337)
Procedure, shortened: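 Competitive displacement of a site-specific radioligand from rat cortex membranes, measured as signal loss against DMSO baseline by filter radiodetection after 1.5 h. Single-point 25 uM primary screen.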

[2] = target: human Constitutive Androstane Receptor (CAR), NR1I3 (gene 9970) (UniProt Q14994); assay: NVS_NR_hCAR_Antagonist: NovaScreen (NVS) Nuclear Receptor Binding Assay for human Constitutive Androstane Receptor Antagonism (CAR) (AID 2283344)
Procedure, shortened: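 Cell-free TR-FRET binding read 1 h after dosing, antagonist mode; loss of signal versus DMSO baseline. Primary screen in duplicate at a single 25 uM; actives retested in concentration series.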

[3] = target: chimpanzee Androgen Receptor (AR), AR (gene 747460) (UniProt O97775); assay: NVS_NR_cAR: NovaScreen (NVS) Nuclear Receptor Binding Assay for chimpanzee Androgen Receptor (AR) (AID 2283346);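 further: radioligand displacement from AR measured by scintillation counting in a cell-free assay; a loss of bound radioligand signal versus DMSO counts as binding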
Procedure, shortened: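 Radioligand binding to chimpanzee AR expressed in Sf9/Sf21 cells, cell-free, measured 72 h after dosing by lysate-based scintillation counting. Loss of signal vs DMSO; initial duplicate screen at 25 uM, actives retested in concentration series.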

[4] = target: Estrogen receptor (Homo sapiens) (UniProt P03372); assay: NVS_NR_hER: NovaScreen (NVS) Nuclear Receptor Binding Assay for human Estrogen Receptor (ER) (AID 2283348)
Procedure, shortened: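 Radioligand competitive displacement binding to estrogen receptor from MCF7 extract, cell-free; 18 h after dosing, scintillation read-out. Primary screen in duplicate at 25 uM; actives followed up in concentration series; loss of signal vs DMSO.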

[5] = target: Estrogen receptor (Homo sapiens) (UniProt P03372); assay: OT_ER_ERaERa_1440: Odyssey Thera (OT) 24-hour HEK293T Protein-Complementation Assay for Estrogen Receptor-alpha/-alpha Homodimer (AID 2283349);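 further: hits raise fluorescence above DMSO for agonists and antagonists alike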
Procedure, shortened: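 HEK293T cells stably expressing the human ER alpha ligand-binding domain (aa 310-547) as a homodimer PCA were dosed for 24 hours. Fluorescence intensity was read by laser scanning cytometry, and gain of signal was fitted relative to DMSO vehicle.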

[6] = target: Estrogen receptor (Homo sapiens) (UniProt P03372); assay: OT_ER_ERaERa_0480: Odyssey Thera (OT) 8-hour HEK293T Protein-Complementation Assay for Estrogen Receptor-alpha/-alpha Homodimer (AID 2283351);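 further: rise in fluorescence from reassembled reporter fragments on ERα LBD homodimer in nucleus or whole cell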
Procedure, shortened: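 Binding reporter in which dimerisation of ERα LBD (aa 310-547) fusions reconstitutes a fluorescent reporter in HEK293T cells. Compounds incubated 8 h; mean fluorescence intensity increase versus DMSO scored.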

[7] = target: T1, Estrogen receptor (Homo sapiens) + Estrogen receptor beta (Homo sapiens) (UniProt P03372+Q92731); assay: OT_ER_ERaERb_0480: Odyssey Thera (OT) 8-hour HEK293T Protein-Complementation Assay for Estrogen Receptor-alpha/-beta Heterodimer (AID 2283352)
Procedure, shortened: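 Human HEK293T cells were treated for 8 hours and receptor heterodimerisation was detected through reconstitution of a fluorescent reporter split between ER-alpha and ER-beta ligand-binding domains. Activity was analysed as gain of signal against DMSO.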

[8] = target: T1, Estrogen receptor (Homo sapiens) + Estrogen receptor beta (Homo sapiens); assay: OT_ER_ERaERb_1440: Odyssey Thera (OT) 24-hour HEK293T Protein-Complementation Assay for Estrogen Receptor-alpha/-beta Homodimer (AID 2283356);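 further: heteromer of ER alpha and ER beta binding domains; hits raise reporter fluorescence and both agonists and antagonists give an increase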
Procedure, shortened: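 24 h exposure; HEK293T PCA cells with ERα/ERβ LBD fragments; signal rise in nuclear or whole-cell fluorescence over vehicle.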

[9] = target: Estrogen receptor beta (Homo sapiens) (UniProt Q92731); assay: OT_ER_ERbERb_0480: Odyssey Thera (OT) 8-hour HEK293T Protein-Complementation Assay for Estrogen Receptor-beta/-beta Homodimer (AID 2283357);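 further: active means signal gain over DMSO baseline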
Procedure, shortened: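 Fluorescence intensity, nuclear for agonists and nuclear plus cytoplasmic for antagonists, was quantified by laser scanning cytometry versus vehicle after 8 h treatment. The cells were HEK293T stably carrying ER beta LBD fragment-complementation partners.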

[10] = target: bovine Gamma-Aminobutyric Acid Type A Receptor Agonist (GABAR Agonist), GABRA1 (gene 780973) (UniProt P08219); assay: NVS_LGIC_bGABAR_Agonist: NovaScreen (NVS) Ligand-Gated Ion Channel Assay for bovine Gamma-Aminobutyric Acid Type A Receptor Agonist (GABAR Agonist) (AID 2283338)
Procedure, shortened: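 Radioligand binding to bovine cerebellar membranes in agonist format, read by filter-based scintillation counting after 1 h. Primary screen in duplicate at 25 uM, with actives followed in concentration series. Gain of signal versus DMSO.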

[11] = tested on: NCBI gene 100848466; assay: NVS_NR_bPR: NovaScreen (NVS) Nuclear Receptor Binding Assay for bovine Progextron Receptor (PR) (AID 2283343);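 on AC50: actives lower bound radioligand signal below DMSO meaning displacement of the label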
Procedure, shortened: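 Bovine uterine membrane preparation; radioligand displacement read by scintillation counting 18 h after dosing. Primary screen single concentration, 25 uM, in duplicate; actives followed up in concentration series. Signal loss versus DMSO baseline.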

[12] = target: Retinoic acid receptor alpha (Homo sapiens) (UniProt P10276); assay: NVS_NR_hRAR_Antagonist: NovaScreen (NVS) Nuclear Receptor Binding Assay for human Retinoic Acid Alpha Receptor Antagonism (RAR) (AID 2283358)
Procedure, shortened: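 Cell-free TR-FRET binding assay with extracted human RARalpha in antagonist mode, read 2 h after dosing. Loss of signal was fitted relative to DMSO; the primary screen used 25 uM in duplicate, with concentration series on follow-up.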

[13] = tested on: guinea pig Histamine Receptor (H2), gene 100729734; assay: NVS_GPCR_gH2: NovaScreen (NVS) G Protein-Coupled Receptor Assay for guinea pig Histamine Receptor (H2) (AID 2283342)
Procedure, shortened: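 Radioligand displacement on guinea pig striatal membranes, 1 h after dosing, filter-based scintillation counting; loss of signal versus DMSO. Single-point screen at 25 uM in duplicate, then concentration-response up to 50 uM.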

[14] = target: rat Glycine Receptor, Strychnine-sensitive (GlyRStrySens), Glra1 (gene 25674) (UniProt P07727); assay: NVS_LGIC_rGlyRStrySens: NovaScreen (NVS) Ligand-Gated Ion Channel Assay for rat Glycine Receptor, Strychnine-sensitive (GlyRStrySens) (AID 2283341)
Procedure, shortened: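 Radioligand displacement on rat spinal cord membranes, 1 hr, filter scintillation read-out. Single-concentration duplicate screen at 25 uM; chemicals meeting threshold (e.g., 30% inhibition) rerun in concentration-response up to 50 uM. Loss of binding fitted versus DMSO.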

[15] = target: Androgen Receptor/SRC-1 Co-activator, AR (gene 367) (UniProt P10275); assay: OT_AR_ARSRC1_0960: Odyssey Thera (OT) 16-hour HEK293T Protein-Complementation Assay for Androgen Receptor/SRC-1 Co-activator (AID 2283353);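 further: actives raise the signal above DMSO so potency reflects increased AR and SRC-1 complex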
Procedure, shortened: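 Interaction of AR with SRC-1 was followed by YFP fragment complementation in HEK293T cells after 16 h of dosing. Gain of nuclear-over-cytoplasmic 488 nm fluorescence against DMSO controls defined activity.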

[16] = target: Androgen Receptor/SRC-1 Co-activator, AR (gene 367) (UniProt P10275); assay: OT_AR_ARSRC1_0480: Odyssey Thera (OT) 8-hour HEK293T Protein-Complementation Assay for Androgen Receptor/SRC-1 Co-activator (AID 2283354);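 further: hits raise the complementation signal above DMSO so AC50 marks enhancers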
Procedure, shortened: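 HEK293T cells stably expressing AR and SRC-1 fused to Venus YFP fragments, imaged 8 h after dosing. Complementation fluorescence scored as nuclear/cytoplasmic ratio at 488 nm in at least 400 cells per image; gain fitted versus DMSO.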

[17] = target: rat Glutamate, MK-801 Agonist Site (GluNMDA_MK801), Grin1 (gene 24408) (UniProt P35439); assay: NVS_LGIC_rGluNMDA_MK801_Agonist: NovaScreen (NVS) Ligand-Gated Ion Channel Assay for rat Glutamate, MK-801 Agonist Site (GluNMDA_MK801) (AID 2283340)
Procedure, shortened: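 Radioligand binding at MK-801 site in rat forebrain membranes, 1.5 h incubation, filter-based scintillation counting. Initially 25 uM in duplicate; actives then run in concentration-response up to 50 uM, fitted for gain of signal versus DMSO.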

[18] = target: Bile acid receptor (Homo sapiens) (UniProt Q96RI1); assay: NVS_NR_hFXR_Antagonist: NovaScreen (NVS) Nuclear Receptor Binding Assay for human Farnesoid X Receptor Antagonism (FXR) (AID 2283350)
Procedure, shortened: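 Cell-free TR-FRET ligand-binding read-out on human FXR (NR1H4) in antagonist mode, measured 1 h after dosing. Primary screen in duplicate at 25 uM, actives retested in concentration series; signal loss scored versus DMSO.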

Measured: AC50

Androgen Receptor/SRC-1 Co-activator, AR (gene 367), sequence (P10275 whole entry, looked up, the tested form may be a part): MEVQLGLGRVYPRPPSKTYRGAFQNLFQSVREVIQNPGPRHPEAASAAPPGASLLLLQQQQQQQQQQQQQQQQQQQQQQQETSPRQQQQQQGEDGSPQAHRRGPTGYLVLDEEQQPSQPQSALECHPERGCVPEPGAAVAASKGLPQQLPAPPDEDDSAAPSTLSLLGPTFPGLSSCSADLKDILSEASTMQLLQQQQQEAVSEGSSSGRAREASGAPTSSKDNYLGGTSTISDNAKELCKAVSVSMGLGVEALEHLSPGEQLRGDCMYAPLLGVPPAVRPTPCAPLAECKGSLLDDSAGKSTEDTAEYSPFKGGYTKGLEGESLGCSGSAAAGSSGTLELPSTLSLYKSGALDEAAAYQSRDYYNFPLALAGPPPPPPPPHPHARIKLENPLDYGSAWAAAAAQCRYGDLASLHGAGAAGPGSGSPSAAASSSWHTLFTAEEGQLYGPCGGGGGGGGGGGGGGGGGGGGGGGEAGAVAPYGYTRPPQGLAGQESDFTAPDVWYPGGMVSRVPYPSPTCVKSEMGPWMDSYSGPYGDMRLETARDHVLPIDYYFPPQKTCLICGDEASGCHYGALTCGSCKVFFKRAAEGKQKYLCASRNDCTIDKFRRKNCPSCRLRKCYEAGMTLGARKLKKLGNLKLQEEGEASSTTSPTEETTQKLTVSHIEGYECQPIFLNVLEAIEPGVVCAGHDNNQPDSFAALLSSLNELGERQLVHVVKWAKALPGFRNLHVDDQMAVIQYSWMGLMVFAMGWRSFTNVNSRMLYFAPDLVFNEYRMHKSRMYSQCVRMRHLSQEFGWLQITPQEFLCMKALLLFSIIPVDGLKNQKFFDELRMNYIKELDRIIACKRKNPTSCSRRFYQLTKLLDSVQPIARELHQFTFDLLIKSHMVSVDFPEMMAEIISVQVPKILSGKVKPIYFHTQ
Retinoic acid receptor alpha (Homo sapiens), sequence (P10276 whole entry, looked up): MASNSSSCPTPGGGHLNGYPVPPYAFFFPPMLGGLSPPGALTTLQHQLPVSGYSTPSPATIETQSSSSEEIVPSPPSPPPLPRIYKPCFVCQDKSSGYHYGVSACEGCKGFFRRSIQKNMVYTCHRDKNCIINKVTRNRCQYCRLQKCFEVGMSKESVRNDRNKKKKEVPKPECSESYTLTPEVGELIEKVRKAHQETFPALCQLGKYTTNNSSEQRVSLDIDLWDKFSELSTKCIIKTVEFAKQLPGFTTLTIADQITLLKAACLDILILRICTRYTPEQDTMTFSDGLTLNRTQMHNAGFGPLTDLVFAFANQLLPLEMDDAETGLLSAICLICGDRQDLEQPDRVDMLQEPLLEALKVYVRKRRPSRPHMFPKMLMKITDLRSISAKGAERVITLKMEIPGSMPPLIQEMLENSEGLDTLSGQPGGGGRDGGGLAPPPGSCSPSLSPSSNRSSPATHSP
rat Glycine Receptor, Strychnine-sensitive (GlyRStrySens), Glra1 (gene 25674), sequence (P07727 whole entry, looked up): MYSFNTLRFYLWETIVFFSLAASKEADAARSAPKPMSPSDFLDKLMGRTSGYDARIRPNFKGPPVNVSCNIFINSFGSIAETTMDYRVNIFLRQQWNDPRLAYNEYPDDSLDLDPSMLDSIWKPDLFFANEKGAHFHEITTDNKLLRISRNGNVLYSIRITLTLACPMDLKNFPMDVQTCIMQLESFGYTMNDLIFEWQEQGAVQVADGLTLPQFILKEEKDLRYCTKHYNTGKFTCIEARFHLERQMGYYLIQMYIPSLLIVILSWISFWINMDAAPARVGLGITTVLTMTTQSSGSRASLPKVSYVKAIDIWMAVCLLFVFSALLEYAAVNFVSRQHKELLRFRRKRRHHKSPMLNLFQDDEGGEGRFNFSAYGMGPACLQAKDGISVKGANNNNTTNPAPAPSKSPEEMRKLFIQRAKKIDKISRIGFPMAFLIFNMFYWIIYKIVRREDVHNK
human Constitutive Androstane Receptor (CAR), NR1I3 (gene 9970), sequence (Q14994 whole entry, looked up): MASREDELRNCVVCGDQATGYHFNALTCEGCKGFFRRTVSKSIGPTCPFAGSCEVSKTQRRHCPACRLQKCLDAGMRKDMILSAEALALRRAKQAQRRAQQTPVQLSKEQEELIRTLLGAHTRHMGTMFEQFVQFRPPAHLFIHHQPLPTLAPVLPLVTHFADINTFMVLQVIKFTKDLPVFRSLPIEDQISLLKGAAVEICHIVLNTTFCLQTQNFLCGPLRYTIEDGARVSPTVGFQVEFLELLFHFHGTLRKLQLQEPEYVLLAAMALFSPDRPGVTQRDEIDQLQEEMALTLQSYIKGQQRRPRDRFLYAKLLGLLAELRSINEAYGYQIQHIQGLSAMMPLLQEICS
Estrogen receptor (Homo sapiens), sequence (P03372 whole entry, looked up, the tested form may be a part): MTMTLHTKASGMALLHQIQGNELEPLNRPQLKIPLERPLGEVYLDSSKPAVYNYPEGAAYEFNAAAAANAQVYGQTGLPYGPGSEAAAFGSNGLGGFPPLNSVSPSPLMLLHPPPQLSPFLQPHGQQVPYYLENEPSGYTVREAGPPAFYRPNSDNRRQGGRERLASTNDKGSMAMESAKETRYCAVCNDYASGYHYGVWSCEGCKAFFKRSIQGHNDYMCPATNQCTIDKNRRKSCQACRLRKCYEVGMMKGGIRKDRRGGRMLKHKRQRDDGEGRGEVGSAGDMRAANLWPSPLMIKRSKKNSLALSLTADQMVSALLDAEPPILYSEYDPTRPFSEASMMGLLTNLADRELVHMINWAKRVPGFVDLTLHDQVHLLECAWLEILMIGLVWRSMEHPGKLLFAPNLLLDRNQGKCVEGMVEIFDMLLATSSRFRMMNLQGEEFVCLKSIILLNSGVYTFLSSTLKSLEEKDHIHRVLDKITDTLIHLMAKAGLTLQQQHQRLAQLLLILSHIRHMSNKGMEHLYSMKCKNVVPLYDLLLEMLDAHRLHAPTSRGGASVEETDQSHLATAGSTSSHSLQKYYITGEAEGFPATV
T1 sequence (P03372 whole entry, looked up, the tested form may be a part): as above
T1 sequence (Q92731 whole entry, looked up, the tested form may be a part): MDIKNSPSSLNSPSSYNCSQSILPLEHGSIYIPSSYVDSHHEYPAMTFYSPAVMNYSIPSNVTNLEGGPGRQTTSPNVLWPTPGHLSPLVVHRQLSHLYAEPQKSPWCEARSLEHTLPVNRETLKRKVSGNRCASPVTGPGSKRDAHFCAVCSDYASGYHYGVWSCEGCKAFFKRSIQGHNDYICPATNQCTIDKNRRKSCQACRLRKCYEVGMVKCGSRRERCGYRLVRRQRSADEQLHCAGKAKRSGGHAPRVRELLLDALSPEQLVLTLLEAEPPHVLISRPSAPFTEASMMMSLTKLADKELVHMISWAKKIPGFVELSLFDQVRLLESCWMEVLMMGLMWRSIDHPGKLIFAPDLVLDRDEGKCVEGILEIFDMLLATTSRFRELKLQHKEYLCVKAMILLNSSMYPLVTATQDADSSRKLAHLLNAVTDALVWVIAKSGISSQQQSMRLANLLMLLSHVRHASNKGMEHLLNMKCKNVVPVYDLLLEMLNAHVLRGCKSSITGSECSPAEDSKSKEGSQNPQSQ
chimpanzee Androgen Receptor (AR), AR (gene 747460), sequence (O97775 whole entry, looked up): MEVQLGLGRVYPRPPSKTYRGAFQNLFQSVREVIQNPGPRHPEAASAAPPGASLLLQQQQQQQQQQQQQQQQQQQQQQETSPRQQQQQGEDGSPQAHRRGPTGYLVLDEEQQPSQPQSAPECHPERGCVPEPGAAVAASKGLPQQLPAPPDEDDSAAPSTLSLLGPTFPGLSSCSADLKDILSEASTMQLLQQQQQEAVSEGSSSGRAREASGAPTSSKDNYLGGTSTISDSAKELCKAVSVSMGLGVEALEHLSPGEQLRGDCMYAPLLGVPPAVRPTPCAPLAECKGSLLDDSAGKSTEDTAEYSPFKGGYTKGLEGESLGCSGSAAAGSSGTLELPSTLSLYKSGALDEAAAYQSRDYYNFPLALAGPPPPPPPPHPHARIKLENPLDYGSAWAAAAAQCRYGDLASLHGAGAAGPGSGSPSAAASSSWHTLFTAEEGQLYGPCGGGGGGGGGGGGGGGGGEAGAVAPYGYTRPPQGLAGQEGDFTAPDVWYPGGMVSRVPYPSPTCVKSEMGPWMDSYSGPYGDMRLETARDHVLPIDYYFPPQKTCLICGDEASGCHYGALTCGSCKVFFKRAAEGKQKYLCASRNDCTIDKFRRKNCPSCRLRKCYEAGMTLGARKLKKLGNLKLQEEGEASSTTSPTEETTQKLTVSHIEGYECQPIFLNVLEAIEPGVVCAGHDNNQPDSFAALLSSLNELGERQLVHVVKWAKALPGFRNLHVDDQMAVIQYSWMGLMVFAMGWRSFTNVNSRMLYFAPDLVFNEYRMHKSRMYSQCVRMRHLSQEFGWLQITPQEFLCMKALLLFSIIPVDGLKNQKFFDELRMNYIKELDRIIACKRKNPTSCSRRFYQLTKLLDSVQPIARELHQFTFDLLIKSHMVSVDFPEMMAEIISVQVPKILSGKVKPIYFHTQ
Estrogen receptor beta (Homo sapiens), sequence (Q92731 whole entry, looked up, the tested form may be a part): as the sequence (Q92731 whole entry, looked up, the tested form may be a part) above
bovine Gamma-Aminobutyric Acid Type A Receptor Agonist (GABAR Agonist), GABRA1 (gene 780973), sequence (P08219 whole entry, looked up): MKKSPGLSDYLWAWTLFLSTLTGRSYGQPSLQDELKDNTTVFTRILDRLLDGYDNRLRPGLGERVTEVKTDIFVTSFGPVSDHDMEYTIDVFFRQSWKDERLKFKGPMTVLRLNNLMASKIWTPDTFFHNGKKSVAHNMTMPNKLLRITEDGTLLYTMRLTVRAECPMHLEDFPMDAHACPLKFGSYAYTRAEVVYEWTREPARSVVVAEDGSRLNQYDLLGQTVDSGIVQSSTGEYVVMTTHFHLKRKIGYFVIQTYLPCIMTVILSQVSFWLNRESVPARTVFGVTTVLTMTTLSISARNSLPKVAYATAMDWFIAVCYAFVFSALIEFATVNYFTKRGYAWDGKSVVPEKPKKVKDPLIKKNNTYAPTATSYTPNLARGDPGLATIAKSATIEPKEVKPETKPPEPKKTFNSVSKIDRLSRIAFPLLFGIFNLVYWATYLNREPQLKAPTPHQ

OC(c1ccc(Cl)cc1)(c1cncnc1)c1ccccc1Cl (configuration not stated)
inactive: [1] | [3] | [4] | [5] | [6]
active: [2] 25 µM | [7] 11.9 µM | [8] 12.1 µM | [9] 12.5 µM

CCNc1nc(Cl)nc(NC(C)C)n1
inactive: [10] | [4] | [5] | [6] | [7] | [8] | [9]

CCCCOC(=O)c1ccccc1C(=O)OCCCC
active: [5] 35.4 µM and 46.5 µM and 60 µM | [6] 46.7 µM and 37.4 µM and 35.4 µM | [7] 33.1 µM and 25.9 µM and 23.5 µM | [8] 38.4 µM and 33.9 µM and 39.3 µM | [9] 28.8 µM and 38.1 µM and 34.2 µM
inactive: [10] | [11] | [2] | [3] | [4] | [12]

CCOP(=S)(OCC)SCn1c(=O)oc2cc(Cl)ccc21
active: [11] 2.98 µM
inactive: [13] | [2] | [5] | [6] | [8] | [9]

CC(Oc1ccc(Cl)cc1Cl)C(=O)O (configuration not stated)
inactive: [14] | [4] | [5] | [6] | [12]

Cc1c(F)c(F)c(COC(=O)C2C(/C=C(\Cl)C(F)(F)F)C2(C)C)c(F)c1F (configuration not stated)
inactive: [14] | [4] | [5] | [6] | [7] | [8] | [9]

C=CC1(C)OC(=O)N(c2cc(Cl)cc(Cl)c2)C1=O (configuration not stated)
inactive: [11] | [3] | [4] | [5] | [6] | [7] | [8] | [9]

O=C(Nc1ccccc1)Nc1ccnc(Cl)c1
inactive: [14] | [5] | [6] | [15] | [16]

CON(C)C(=O)Nc1ccc(Cl)c(Cl)c1
active: [3] 15.3 µM
inactive: [11] | [2] | [4] | [5] | [6]

CO/C=C(/C(=O)OC)c1ccccc1Oc1cc(Oc2ccccc2C#N)ncn1
active: [1] 6.63 µM and 15.4 µM
not listed: [3] | [7] | [9] | [10] | [13] | [14] | [18]
inactive: all other assays above

COc1ccc(C(c2ccc(OC)cc2)C(Cl)(Cl)Cl)cc1
inactive: [11] | [2] | [4] | [18] | [12]
active: [4] 4.64 µM and 5.49 µM and 13.9 µM | [5] 13.8 µM and 21.6 µM and 14.4 µM | [6] 13 µM and 12.5 µM and 10.8 µM | [7] 4.23 µM and 12.5 µM and 9.58 µM | [8] 25.8 µM and 33.2 µM and 22.2 µM | [9] 3.79 µM and 3.62 µM and 3.92 µM
